Test results taken from PubChem BioAssay (NCI).
About 79,000 compounds went through this panel and 15% of them were active in at least one assay; those are over-represented in the sample as a whole. Unmarked numbers belong to inactive results. Cut-off read from the data, not from the text of the source: active = growth inhibition above about 70%; inactive = the rest.

Test: NCI Yeast Anticancer Drug Screen. Data for the mlh1 rad18 strain (AID 175)
Settings: S. cerevisiae mlh1 rad18 strain growth inhibition; at 50.0 µM; stronger effect = higher value
Method in brief: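 Growth inhibition of the yeast strain was measured after compound exposure and expressed relative to vehicle-treated controls. The strain carries defined defects in DNA damage repair.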

In order of rising growth inhibition:
1. CN(C)CCNC(=O)c1cccc(C(=O)Nc2ccccc2)c1[N+](=O)[O-]  -41.6%
2. Nc1ccnc(=O)[nH]1  -36.8%
3. Cc1ccc(C(=O)N(Cc2ccccc2)Cc2ccccc2)cc1N=NN(C)C  -22.2%
4. CCOC(=O)C1CSCN1C(C)=O (stereo not given)  -21.9%
5. O=C(COc1ccc(F)cc1)OCCO  -18.9%
6. CCOC(=O)c1cnc2c(cnn2C(C)C)c1NN  -15.4%
7. COc1cccc(C2C3=C(COC3=O)Oc3cc4c(cc32)OCO4)c1 (stereo not given)  -14.2%
8. Clc1ccc(N=C2c3ccccc3CN2c2ccc(Cl)cc2)cc1  -13.9%
9. O=C1C(c2ccccc2)=C(c2ccccc2)/C1=C\c1ccc(Cl)cc1Cl  -13.8%
10. CNS(=O)(=O)c1ccc(Br)cc1  -12.4%
11. Cc1cc(C)n(/N=C/c2ccco2)c(=O)c1C#N  -10.7%
12. CC1OC(C)(Cc2ccccc2)OC1C (stereo not given)  -8.95%
13. C[Si](C)(C)N1N=NC2C(=O)N(c3ccccc3)C(=O)C21 (stereo not given)  -7.4%
14. CC(=O)N(CCC(C)C)c1ccccc1  -6.85%
15. N/N=C(\N)SCCCCCCS/C(N)=N/N  -5.2%
16. CCNC(=O)N(C)Cc1ccc(Cl)cc1  -5.1%
17. COc1cc([N+](=O)[O-])c(F)cc1F  -3.1%
18. C(=NC12CC3CC(CC(C3)C1)C2)C1CCCCC1  -2.5%
19. CC(=O)OCC(OC(C)=O)C(OC(C)=O)C(/C=C/[N+](=O)[O-])OC(C)=O (stereo not given)  -2.05%
20. O=C(O)c1ccc2ccccc2c1C(=O)O  -1.7%
21. Cc1cc(C)cc(C(=O)N=C(c2ccncc2)c2nc(-c3ccccc3)oc2O)c1  -1.3%
22. CC(=O)Oc1cc2c3ccccc3ccc2c2ccccc12  0.05%
23. C=CCOC(=O)OCC=C  3.1%
24. CSC(SC)C(OC(C)=O)C(OC(C)=O)C(OC(C)=O)C(COC(C)=O)OC(C)=O (stereo not given)  3.85%
25. Cc1cccc[n+]1C1CCc2ccccc2C1=O (stereo not given)  4%
26. O=C(NCc1ccncc1)Nc1ccc(Cc2ccc(NC(=O)NCc3ccncc3)cc2)cc1  4.25%
27. COc1ccc(Cl)c2c(=O)c3ccc4c(c3[nH]c12)C(=O)c1ccccc1C4=O  4.65%
28. CC1=C(C)OCC1  5.5%
29. O=C1[C@H]2ON(c3ccccc3)C(c3ccc(Cl)cc3)[C@H]2C(=O)N1c1ccc(Cc2ccc(N3C(=O)[C@@H]4ON(c5ccccc5)C(c5ccc(Cl)cc5)[C@@H]4C3=O)cc2)cc1 (stereo not given in full)  7.6%
30. COC(=O)C(=O)C(C(=O)C(=O)Nc1ccccc1C(N)=O)c1nc2ccc(C(=O)c3ccccc3)cc2[nH]c1=O (stereo not given)  9.5%
31. CCOC(=O)C1=C(Nc2ccc(Cl)cc2Cl)OCC1=O  10.2%
32. Cc1cc(OC(C)C)cc(C)c1C(=O)OCC(C)N1CCCC1 (stereo not given)  11.2%
33. CCOC(=O)/C=C(\C)c1ccc(Cl)cc1  14.7%
34. O=C(O)C(O)(C1CCCCC1)C1CCC2CCC3CCCC1C32 (stereo not given)  14.8%
35. CN(C)CCN=C1Nc2ccccc2C(=O)N2CSCC12 (stereo not given)  17.3%
36. COc1ccc(N=Cc2ccc(C=Nc3ccc(OC)cc3)cc2)cc1  19.9%
37. O=C1OC2C3c4ccccc4C(c4c3ccc3ccccc43)C2O1 (stereo not given)  29.2%
38. COC(=O)C1C(COS(C)(=O)=O)ON2CCC(OC)(OC)C12 (stereo not given)  43.1%
39. Brc1cccc(N=NN2CCCC2)c1  47.1%
40. C=C1C(=O)O[C@@H]2/C=C(\C)CC/C=C(/C)CC[C@@H]12  58.1%
